Assay results published in the supplement of paper PMC9254222.
Over roughly 1,100 compounds, “Wnt reporter firefly/Renilla luciferase ratio relative to plate median” has its median near 1.1; the highest 2% begin near 1.6. Many of the other results were omitted from the sample, so the highest values are more common in it than they were.

System: HEK293T (UBE3A T485A transfected, BAR Wnt reporter)
Experiment: Wnt reporter firefly/Renilla luciferase ratio relative to plate median (fold (linear ratio)); higher = more Wnt/beta-catenin reporter activation
Details: 24 h
Outline: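 HEK293T cells were seeded at 4500 cells/well in white 384-well plates and grown in DMEM with 10% FBS at 37°C and 5% CO2. The cells were transfected using Fugene 6 with a BAR firefly luciferase Wnt reporter, TK-Renilla and an expression plasmid, and four hours later robots added the chemicals at 0.01–100 uM for 24 h before a Dual-Glo luciferase readout. Wnt activity was taken as the firefly/Renilla ratio and cell health as raw Renilla, each median-centred per plate. Values are averages of four biological replicates.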

SMILES | Wnt reporter firefly/Renilla luciferase ratio (concentration: 0.01 uM) | Wnt reporter firefly/Renilla luciferase ratio (concentration: 0.1 uM) | Wnt reporter firefly/Renilla luciferase ratio (concentration: 1 uM) | Wnt reporter firefly/Renilla luciferase ratio (concentration: 10 uM) | Wnt reporter firefly/Renilla luciferase ratio (concentration: 100 uM)
Cc1ccc(N)c(N)c1 [3,4-Diaminotoluene] |  | 1.18 | 1.26 | 1.2 | 
CCCCC(CC)COC(=O)c1ccccc1C(=O)O (configuration not stated) | 1.04 | 0.861 | 1.04 | 0.979 | 0.821
C/C(=N\C#N)N(C)Cc1ccc(Cl)nc1 [Acetamiprid] | 1.26 | 0.96 | 0.904 | 1.08 | 1.18
Nc1c(Cl)cc([N+](=O)[O-])cc1Cl [Dicloran] | 1.85 | 1.64 | 0.962 | 1.29 | 0.345
Clc1cccc(C(Cl)(Cl)Cl)n1 [Nitrapyrin] | 1.08 | 1.01 | 0.881 | 1.03 | 1.23
CC(Oc1ccc(Cl)cc1Cl)C(=O)O (configuration not stated) [Dichlorprop] | 1.16 | 1.21 | 1.22 | 1.24 | 1.32
CC(C)(OOC(C)(C)c1ccccc1)c1ccccc1 [Dicumyl peroxide] |  | 1.15 | 0.998 | 0.968 | 1.39
Cc1cc(-c2ccc(N)c(C)c2)ccc1N [3,3'-Dimethylbenzidine] |  | 1.15 | 0.925 | 0.831 | 0.556
N#Cc1cccnc1 [3-Pyridinecarbonitrile] |  | 0.974 | 1.13 | 1.25 | 1.35
Clc1nc(Cl)nc(Nc2ccccc2Cl)n1 [Anilazine] | 0.958 | 0.926 | 1.15 | 1.18 | 1.07
Nc1ccc(Cl)cc1N [4-Chloro-1,2-diaminobenzene] |  | 1.1 | 1.03 | 0.852 | 
CCCCC(C#N)(Cn1cncn1)c1ccc(Cl)cc1 (configuration not stated) [Myclobutanil] | 0.908 | 1 | 0.933 | 1.09 | 0.269
CCOP(=S)(OCC)SCSC(C)(C)C [Terbufos] |  | 1.28 | 1.01 | 1.16 | 1.27
CCCCN(CCCC)SN(C)C(=O)Oc1cccc2c1OC(C)(C)C2 [Carbosulfan] |  | 1.07 | 1.13 | 1.07 | 1.28
CCNc1nc(Cl)nc(NCC)n1 [Simazine] | 1 | 1.19 | 1.01 | 1.06 | 1.52
COC(=CC(N)=O)C(C)C(C=Cc1csc(-c2csc(C(C)C=CC=CC(C)C)n2)n1)OC (configuration not stated) [Myxothiazol] | 1.41 | 0.921 | 0.539 | 0.492 | 
CCOP(=S)(OCC)Oc1cc(C)nc(C(C)C)n1 [Diazinon] | 0.789 | 0.815 | 1.01 | 1.25 | 1.14
N#Cc1c(Cl)c(Cl)c(Cl)c(C#N)c1Cl [Chlorothalonil] | 0.876 | 0.784 | 1.16 | 0.725 | 
ClC1=C(Cl)C(Cl)(Cl)C(Cl)=C1Cl [Hexachlorocyclopentadiene] |  | 1.24 | 0.958 | 1.02 | 0.638
CCC(C)n1c(=O)[nH]c(C)c(Br)c1=O (configuration not stated) [Bromacil] | 0.919 | 1 | 0.995 | 0.904 | 0.896
Clc1ccc(Cl)c(Cl)c1 [1,2,4-Trichlorobenzene] |  | 0.911 | 0.886 | 1.04 | 1.57

SMILES | Wnt reporter firefly/Renilla luciferase ratio (concentration: 0.01 uM) | Wnt reporter firefly/Renilla luciferase ratio (concentration: 0.1 uM) | Wnt reporter firefly/Renilla luciferase ratio (concentration: 1 uM) | Wnt reporter firefly/Renilla luciferase ratio (concentration: 10 uM) | Wnt reporter firefly/Renilla luciferase ratio (concentration: 100 uM)
Cc1cccc([N+](=O)[O-])c1C [1,2-Dimethyl-3-nitrobenzene] |  | 0.993 | 0.898 | 0.848 | 1.57
CC(C)N1C(=O)N(c2ccccc2)CSC1=NC(C)(C)C [Buprofezin] | 1.25 | 1.69 | 1.16 | 1.12 | 0.27
CCCCCCCCOC(=O)c1ccccc1C(=O)OCCCCCCCC [Dioctyl phthalate] |  | 1.21 | 1.11 | 1.04 | 1.25
CC(C)CCCCCCCOC(=O)c1ccccc1C(=O)OCCCCCCCC(C)C |  | 0.955 | 1.04 | 1.1 | 1.9
CCOP(=S)(OCC)Oc1nc(Cl)c(Cl)cc1Cl [Chlorpyrifos] |  | 1.11 | 1.01 | 0.926 | 1.12
CC(C)C1(C)N=C(c2ncccc2C(=O)O)NC1=O (configuration not stated) [Imazapyr] | 1.14 | 1.29 | 1.04 | 1.09 | 1.24
O=C(O)CNCP(=O)(O)O [Glyphosate] | 1.29 | 1.38 | 1.39 | 1.04 | 1.75
CN(C)C(=S)[S-].CN(C)C(=S)[S-].[Zn+2] [Ziram] |  | 1 | 0.732 | 0.577 | 
CC(C)=CC1C(C(=O)OCN2C(=O)C3=C(CCCC3)C2=O)C1(C)C (configuration not stated) [Tetramethrin] | 0.717 | 0.76 | 0.941 | 0.819 | 0.824
CCNc1nc(NC(C)C)nc(SC)n1 [Ametryn] | 0.686 | 0.725 | 0.813 | 1.29 | 0.791
CCOP(=O)(NC(C)C)Oc1ccc(SC)c(C)c1 (configuration not stated) [Fenamiphos] | 0.946 | 0.758 | 0.93 | 0.83 | 0.243
CCOc1cc(Oc2ccc(C(F)(F)F)cc2Cl)ccc1[N+](=O)[O-] [Oxyfluorfen] | 1.01 | 1.05 | 0.917 | 1.07 | 0.292
CCOC(=O)C(C)OC(=O)c1cc(Oc2ccc(C(F)(F)F)cc2Cl)ccc1[N+](=O)[O-] (configuration not stated) [Lactofen] | 1.04 | 1.3 | 1.14 | 1.16 | 0.261
C=CCc1ccc2c(c1)OCO2 [Safrole] |  | 1.26 | 1.37 | 0.895 | 1.23
C=CC(N)=O [Acrylamide] |  | 0.86 | 0.905 | 0.839 | 1.1
CNC(=O)ON=C(C)SC [Methomyl] | 0.847 | 1.08 | 1.03 | 0.996 | 1.19
COC(=O)c1c(C(F)F)nc(C(F)(F)F)c(C2=NCCS2)c1CC(C)C [Thiazopyr] | 0.815 | 0.899 | 0.947 | 0.872 | 0.82
COc1nn(CSP(=S)(OC)OC)c(=O)s1 [Methidathion] | 1.41 | 1.74 | 1.33 | 1.56 | 0.818
CCN(CC)N=O [N-Nitrosodiethylamine] |  | 1.12 | 1.13 | 1.27 | 1.82
CN(C)c1ccc(Cc2ccc(N(C)C)cc2)cc1 [4,4'-Methylenebis(N,N-dimethylaniline)] |  | 1.02 | 1.07 | 1.14 | 0.474
